Screening data as filed in PubChem.
HPGD inh: inhibitors of human 15-hydroxyprostaglandin dehydrogenase (HPGD). Potency, µM, for the others: at the highest dose activity change, negative = inhibition, actives largely listed as inhibitors. purified HPGD, NADH fluorescence kinetic, PGE2 substrate. P15428. hit rate 4.3% among 150,000; active = well fitted inhibition curve with a large enough effect, not every such curve was filed as active; inconclusive = small, poorly fitted or top-dose-only effect, or another doubt; inactive = no such curve, though single readings can be large or run the other way; note: potency is the fitted concentration of half-maximal effect
Target sequence (P15428 whole entry, looked up): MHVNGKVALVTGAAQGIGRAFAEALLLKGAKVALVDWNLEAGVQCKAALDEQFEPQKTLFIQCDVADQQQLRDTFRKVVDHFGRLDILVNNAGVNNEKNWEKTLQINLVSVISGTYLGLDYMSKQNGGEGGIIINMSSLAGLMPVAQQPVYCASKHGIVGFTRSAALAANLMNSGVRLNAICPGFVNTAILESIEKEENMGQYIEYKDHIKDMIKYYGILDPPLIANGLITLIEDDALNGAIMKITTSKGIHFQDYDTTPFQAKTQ
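20 nM HPGD preincubated 15 min at room temperature with compound in 50 mM Tris-HCl pH 8, 0.01% Tween 20. Started with 1 mM NAD+ and 30 uM prostaglandin E2; NADH fluorescence (360/450 nm) read 5 times over 30-s intervals, last minus first.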
ALDH1A1 inh: inhibitors of human aldehyde dehydrogenase 1A1. P00352. Purified ALDH1A1, NADH fluorescence, propionaldehyde substrate. Potency, µM (series often up to 75.3 µM), for the others: at the highest dose activity, negative = inhibition, usual class: inhibitors. hit rate 7.3% among 220,000. AID 1030; active = well fitted inhibition curve with a large enough effect, not every such curve was filed as active; inconclusive = small, poorly fitted or top-dose-only effect, or another doubt; inactive = no such curve, though single readings can be large or run the other way;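 note: potency is the fitted concentration of half-maximal effect; plate controls were no enzyme wells and a reference inhibitor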
Target sequence (P00352 whole entry, looked up): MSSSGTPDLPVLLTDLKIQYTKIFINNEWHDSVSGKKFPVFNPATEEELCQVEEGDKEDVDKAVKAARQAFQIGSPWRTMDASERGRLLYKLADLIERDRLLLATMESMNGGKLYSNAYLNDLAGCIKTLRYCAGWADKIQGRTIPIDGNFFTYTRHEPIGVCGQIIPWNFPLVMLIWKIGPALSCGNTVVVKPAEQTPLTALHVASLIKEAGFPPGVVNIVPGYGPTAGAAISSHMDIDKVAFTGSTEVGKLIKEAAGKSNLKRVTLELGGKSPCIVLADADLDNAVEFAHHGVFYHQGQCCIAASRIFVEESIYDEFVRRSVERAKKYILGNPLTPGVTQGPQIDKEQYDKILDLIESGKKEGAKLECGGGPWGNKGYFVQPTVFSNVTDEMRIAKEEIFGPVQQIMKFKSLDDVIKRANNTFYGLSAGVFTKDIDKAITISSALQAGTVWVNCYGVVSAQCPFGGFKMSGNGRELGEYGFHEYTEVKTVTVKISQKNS
PNC assembly inh: perinucleolar compartment assembly inhibition; activity change (PNC), negative = inhibition, % at 10 µM; AID 2417; PC3M PTB-GFP, PNC prevalence imaging, 16 h; active compounds read low; hit rate 3.1% among 140,000;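 active = readout at or below -70, meaning at least 70% loss of cells showing the perinucleolar compartment, a nuclear body marking cancer cells; inconclusive = readout between -30 and a set limit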;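 note: plate controls were DMSO wells for no effect and camptothecin positive control wells for full effect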
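Compounds are pinned in duplicate onto adhered PC3M cells stably expressing GFP-tagged PTB and incubated 16 h at 37 C. Cells are then fixed, nuclei stained with Hoechst, and PNC-positive cells counted.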
IMPase inh: membrane-permeable compound that blocks inositol monophosphatase; inhibition (IP1 accumulation), % at 46.1 µM; P97697; AID 901; CHO-M1 cells, IP1 accumulation, HTRF TR-FRET ratio; 120,000 tested, under 10 active; active = well fitted curve in the direction sought with a large enough effect in the signal ratio, not every such curve was filed as active; inconclusive = small, poorly fitted or top-dose-only effect, or a change in a side signal; inactive = no such curve, though single readings can be large or run the other way; the % refers to the signal ratio;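 note: cells stimulated with carbachol in lithium chloride buffer; plate controls were DMSO basal wells for no effect and reference inhibitor wells for full effect; higher means more IMPase inhibition seen as more IP1 and lower FRET ratio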
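In this qHTS, compounds (final up to 46 uM) act on CHO-M1 cells that are then activated through the M1 receptor with carbachol, in pH 7.4 buffer containing 50 mM LiCl, for 30 min. IP1 accumulation is quantified by the IP-One immunoassay.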
12-hLO inh: blocks human 12-lipoxygenase activity; P18054; purified 12-hLO, xylenol orange hydroperoxide absorbance; Potency, µM (highest dose often 57.1 µM), for inactives: at the highest dose activity change, negative = inhibition, hits mostly inhibitors; hit rate 0.12% among 150,000; AID 1452; note: potency is the fitted concentration of half-maximal effect; nearly all actives have a fitted effect of over 55% in size
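Lipoxygenase turnover measured by absorbance at 573 and 405 nm after Fe-XO development. Human 12hLO 150 nM, arachidonate 40 uM, pH 7.0 Hepes buffer with detergent; 15 min compound preincubation, 30 min reaction.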
IMPase Li cell: IMPase inhibition in cells with lithium potentiation. CHO-M1 cells, IP1 TR-FRET (IP-One), carbachol + lithium. AID 1457. hit rate 0.35% among 210,000. Potency, µM (doses to about 59.4 µM), for the others: top-dose activity, negative = IMPase inhibition, most hits filed as inhibitors;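 note: IP1 builds up when IMPase is blocked and the TR-FRET signal falls; potency is the fitted concentration of half-maximal effect; plate controls were basal vehicle for no effect and high inhibitor control for full effect; nearly all actives have a fitted effect of over 50% in size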
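Readout is a homogeneous TR-FRET IP1 immunoassay (Ex 320, Em 665 and 620), where raised cytosolic IP1 lowers signal. Cells were CHO-M1 treated 30 min at 37C with test compounds plus a little lithium; AC50 values came from Hill-equation fitting.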
Numbers without * were called inactive; ? = inconclusive; / = not tested or not shown; [ ] = another dose, or the depositor's remark. Most compounds without a hit are left out; they make up all but 11% or so of the library. Unless noted, calls come from the whole dose curve; as a rule, active = well fitted curve in the direction sought with a large enough effect; inconclusive = small, poorly fitted or top-dose-only effect, or another doubt; inactive = no such curve, though single readings can be large; an effect the other way counts as inactive or inconclusive. Unless noted, % is set by controls: 0 for no effect and ±100 for the full control effect.

SMILES	HPGD inh	ALDH1A1 inh	PNC assembly inh	IMPase inh	12-hLO inh	IMPase Li cell
CC1(C)CC(=O)CC(=O)/C1=N\Nc1c(Cl)cc(Cl)cc1Cl	-4%	6.3µM*	?	-11	-8%	-10%
COc1ccc(C(CCN(Cc2ccc(OC)c(OC)c2)C(C)=O)c2ccccc2)cc1 (stereo not given)	/	?	30	9	-4%	/
Nc1ccc(N=Nc2c(S(=O)(=O)O)cc3ccccc3c2S(=O)(=O)O)cc1	-8%	11%[13.5 µM]	/	/	1%[11.4 µM]	-6%
COCC(C)Nc1nc(C)c(C(C)=O)s1 (stereo not given)	/	-1%	/	/	/	-3%
Cc1ccc(COc2ccsc2C(=O)NN)cc1	/	6.3µM*	/	/	/	13%
C=C(C)Cn1c(SCC(=O)Nc2cccc(C)c2)nc2sc3c(c2c1=O)CCCC3	/	/	/	6	/	/
CC(C)[C@H](NC(=O)c1ccccc1Cl)C(=O)OCc1cc(=O)n2cc(Br)ccc2n1	/	?	/	/	/	11µM*
Cc1ccc(C(=O)CSc2nc(C)cc(C)c2C(N)=O)cc1	-2%	11%	-88*	4[1.84 µM]	0%	17%[38.3 µM]
CCc1cc(C=NC2CCCCC2)c(O)s1	4.5µM*	?	?	1	?	33%[38.3 µM]
C=CCn1c(C)c(C(C)=O)c(N2CCN(c3ccccc3)CC2)nc1=S	-23%	28µM*	27	-10	-12%	2%[38.3 µM]
Cc1ccc(Nc2c([N+](=O)[O-])c(=O)n(C)c3ccccc23)cc1	/	-5%	/	/	/	12%
C[C@@H](C(=O)Cc1ccc2ccccc2c1)[C@@H]1C[C@@]1(C)[C@@H](NP(=O)(c1ccccc1)c1ccccc1)c1ccccc1	-16%	5%	/	/	-4%	-7%
CC(=O)c1oc2ccccc2c1NC(=O)CN1CCCCC1	-8%	-10%	?	6	2%	-3%
CN(CCO)c1cc(N2CCCCC2)c2nonc2c1[N+](=O)[O-]	/	16µM*	/	/	/	-5%
Cc1ccc(CSCC(=O)N2CCOCC2)cc1	-14%	25µM*	-13	-10	9%	7%[38.3 µM]
CCCn1c(-c2ccc(F)cc2)nc2c(NCCCN(C)C)nc(C)nc21	-27%	?	/	/	-1%	-11%
N#Cc1c(/N=C/c2ccco2)sc2c1CCCCC2	-28%	14µM*	-5	-3	-12%	-3%[38.3 µM]
Cc1cc(Cl)ccc1NC(=S)Nc1cccnc1	2%	-8%	23	2	-3%	10%[38.3 µM]
O=C(O)[C@@H]1[C@@H](C(=O)Nc2ccccc2)[C@@H]2C=C[C@@H]1O2	-12%	-2%[13.5 µM]	/	/	3%[11.4 µM]	-3%
O=C(Nc1ccc(Cl)cn1)c1ccc(-c2cc(Cl)ccc2Cl)o1	/	18µM*	-2	-6	-7%	/
CC(=O)Nc1ccc(C2=NN(Cc3nnc(-c4ccccc4)o3)C(=O)SC2)cc1	5µM*	-10%	-15	/	2%	8%
COC(=O)CSc1nc2cc3c(cc2cc1C)OCO3	/	?	/	/	/	7%
O=c1cc(-c2ccccc2)oc2cc(O[C@@H]3O[C@H](CO)[C@@H](O)[C@H](O)[C@H]3O)c(O)c(O)c12	11µM*	?	/	?	-3%	-27%
CCOC(=O)c1oc2cc(O)c(CC)cc2c(=O)c1-c1cscn1	/	-13%	/	/	/	8%
Oc1ccc(Cn2ccnc2)c2cccnc12	/	5%	/	/	/	2%
SMILES	HPGD inh	ALDH1A1 inh	PNC assembly inh	IMPase inh	12-hLO inh	IMPase Li cell
CS(=O)(=O)N1CCC[C@@]2(CCN(Cc3ccc(C#N)cc3)C2)C1	1%	-3%	/	/	-2%	5%
Cc1cc(N2CCCC2)ccc1/C=C1/C(=O)N(C)C(=S)N1C	/	?	/	/	/	22%
Cc1ccc(-c2c[nH]c(=S)n2-c2ccccc2)cc1	/	1µM*	/	/	/	0%
CC1=C(C(=O)Nc2ccccc2)C(c2ccc(Br)cc2)n2nc(CCCO)nc2N1 (stereo not given)	/	/	/	-1	/	/
CCOC(=O)C1=C(C)NC(=S)NC1c1ccc(-c2cccc(Cl)c2C)o1 (stereo not given)	-11%	0.89µM*	-21	1	?	11%[38.3 µM]
CC(C)(C)NC(=O)CSCc1c(Cl)cccc1Cl	25µM*	5%	?	/	-1%	0%
CS/C(=C\[N+](=O)[O-])Nc1ccc(F)cc1	-13%	16µM*	-16	-23	-3%	-10%[38.3 µM]
N[C@H](C(=O)O)[C@H]1C[C@H]1C(=O)O	/	15%	/	/	/	1%
CCc1nnc(NC(=O)CSc2nc3cc4c(cc3cc2CC)OCCO4)s1	-7%	0%	3	6[1.84 µM]	4%	-21%[38.3 µM]
O=C(c1cnccn1)N1CCC2(CC1)CN(c1ccccn1)C2	-16%	?	/	/	-1%	8%
c1csc(-c2nn3c(-c4ccncc4)nnc3s2)c1	-8%	13%	?	-3	1%	-2%[38.3 µM]
CCCOc1ccc(C(=O)CCNc2ccc(C)c(Cl)c2)cc1	-5%	18µM*	45	0	5%	3%[38.3 µM]
CC(C)CCN1CCNC(=O)C1CC(=O)Nc1ccc(F)cc1 (stereo not given)	-14%	18µM*	27	-6	-5%	11%[38.3 µM]
COc1cccc(/C(C#N)=C/c2c(-c3ccc(Cl)cc3)nc3c(C)cccn23)c1	-9%	-1%	-99*	9	-3%	13%
CCOc1ccc(N2C(=O)CC(N(Cc3ccco3)C(C)=O)C2=O)cc1 (stereo not given)	/	20µM*	/	/	/	0%
O=S(=O)(NC1CCCC1)c1ccc(S(=O)(=O)N(Cc2cccs2)CC2CCCO2)cc1 (stereo not given)	-16%	25µM*	13	16	1%	14%
COc1cc2c(cc1NC(=O)COc1ccc(Br)c(C)c1)oc1ccccc12	/	/	/	5	/	/
CC1CN(C(=O)C(C)Sc2nc3ccccc3s2)CC(C)O1 (stereo not given)	28µM*	?	-1	-3	-6%	-10%[38.3 µM]
Cc1ccc(C(C)NC(=O)C2CCCO2)cc1C (stereo not given)	16µM*	-3%	?	-10	2%	11%
O=C(C1CCN(c2nnnn2-c2ccccc2)CC1)N1CCN(c2ccccc2)CC1	-3%	10µM*	-19	-5	0%	34%[38.3 µM]
Cc1c(O)ccc2c1OCO2	/	-2%[13.5 µM]	/	/	/	/
CC1CCN(C(c2cccs2)c2nnnn2Cc2ccccc2)CC1 (stereo not given)	-19%	2µM*	-5	8	-4%	12%[38.3 µM]
O=P(O)(O)O	-7%	-5%	/	/	2%	-5%
CN1CCN(c2nc3c(c(=O)n(C)c(=O)n3C)n2Cc2cccc3ccccc23)CC1	-8%	11µM*	42	4	2%	42%[38.3 µM]
COCCn1ccc(O)c(Cc2ccc(Cl)cc2)c1=O	-4%	12%	?	0[1.84 µM]	2%	17%[38.3 µM]
COc1ccc(C#CC2C=CC(OC(C)=O)C(COC(C)=O)O2)cc1 (stereo not given)	/	0%[13.5 µM]	/	/	/	/
